From PubChem
NALP3 yeast inh = NALP3 inflammasome inhibitors in reconstituted yeast, primary screen, luminescence, uHTS; 330,000 tested, 0.39% active; Yeast reconstituted NLRP3/ASC/caspase-1, beta-gal luminescence, 24 h; inhibition, % at 10 µM;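 active = inhibition of 50% or more; inactive = inhibition below 50%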
tim10-1 inh = growth inhibitors of tim10-1 mutant yeast, primary screen, luminescence, uHTS; inhibition, % at 20 µM; 330,000 tested, 2.2% active; S. cerevisiae tim10-1 ts strain growth, BacTiter-Glo, 24 h;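 active = inhibition of at least 40%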;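 also: mutant grown at 25 °C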
TIM10 inh = growth inhibitors of isogenic TIM10 control yeast, primary screen, counter-screen for tim10-1 yeast inhibitor project, luminescence, uHTS; S. cerevisiae TIM10 strain growth, BacTiter-Glo luminescence, 24 h; inhibition, % at 10 µM; 330,000 tested, 1.4% active; AID 463195, 2010;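 active = inhibition of 40% or more at the single tested concentration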;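 also: wild-type TIM10 isogenic control strain grown at permissive 25 °C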
tim23-1 inh = growth inhibitors of tim23-1 mutant yeast, primary screen, luminescence, uHTS; S. cerevisiae tim23-1 growth, BacTiter-Glo luminescence, 24 h; inhibition, % at 20 µM; 330,000 tested, 1.3% active; AID 463212, 2010;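 active = growth inhibition of the mutant yeast at or above 50%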;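 also: temperature-sensitive mutant grown at 25 °C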
V-ATPase pH = regulators of yeast V-ATPase proton pumping, primary screen, pHLuorin cytosolic pH fluorescence; AID 504577, 2011; S. cerevisiae; response, % at 10 µM; 350,000 tested, 0.37% active; in the data active = response mostly above about 7.3%, no sharp cut-off; inactive = mostly below about 5.4%; also: actives read high
NALP1 inh = NALP1 inflammasome inhibitors in reconstituted yeast, colorimetric, S. cerevisiae, triplicate retest; S. cerevisiae NALP1/ASC/caspase-1 growth, X-gal OD620, 72 h; inhibition, % at 10 µM; 280,000 tested, 0.61% active; AID 2071, 2009; in the data active = inhibition mostly above about 24%, no sharp cut-off; inactive = mostly below about 32%
tim10-1 confirm = growth inhibitors of tim10-1 mutant yeast, confirmation, single concentration, luminescence, S. cerevisiae | shares compounds with tim10-1 inh | S. cerevisiae tim10-1 ts strain growth, BacTiter-Glo, 24 h | inhibition, % at 20 µM | 7,400 tested, 56% active | AID 463213, 2010;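 active = inhibition of yeast growth at or above a set limit in either of two repeat tests at 20 µM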;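 also: tim10-1 mutant grown at permissive 25 °C to find synthetic lethal compounds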
Numbers stand for hits; n = inactive; x = no result given. Shown are actives, neighbours in structure and some others; about 4.2% of the full set was active somewhere.

SMILES | NALP3 yeast inh | tim10-1 inh | TIM10 inh | tim23-1 inh | V-ATPase pH | NALP1 inh | tim10-1 confirm
O=C(NCC(c1ccco1)N1CCN(c2ccccc2F)CC1)OCc1ccccc1 (centres undefined) | n | n | n | n | n | n | x
Cc1cccc(NC(=O)C(CC(C)C)NC(=O)C2CCC(C)CC2)n1 (centres undefined) | n | n | n | n | n | n | x
O=C(Nc1cccc(C(F)(F)F)c1)c1cccnc1N1CCN(CCO)CC1 | n | n | n | n | n | n | x
Cc1c(C(=O)NCCSc2ccc(Cl)cc2)cccc1[N+](=O)[O-] | n | 41 | n | n | n | n | 37
Cc1nnc(SCC(=O)c2ccc(Cl)cc2)n(N)c1=O | n | n | n | n | n | n | x
COc1cccc(/C=N/NC(=O)C(=O)NCc2ccco2)c1O | n | 58 | n | n | n | n | n
CCOC(=O)NC1(NC(C)C)Oc2ccccc2O1 | n | n | n | n | n | n | x
COc1ccc(Nc2cc(Nc3cc(OC)c(OC)c(OC)c3)ncn2)cc1 | n | n | n | n | n | n | x
CC(C)c1nnc2c(N(C)S(=O)(=O)c3ccccc3)nc3ccccc3n12 | n | 43 | n | n | n | n | n
COc1ccc(C)cc1NC(=O)NCCC1=CCCCC1 | n | 43 | n | n | n | n | 31
Cn1ncc(Cl)c1C(=O)Nc1cc(C(F)(F)F)ccc1F | n | 47 | n | n | n | n | n
Cc1ccc(-c2cc(-c3ccccc3)c(C#N)c(N)n2)o1 | n | 50 | n | n | n | n | n
CCOC(=O)Cc1cc(-c2ccc(O)cc2)nc2ccc3ccccc3c12 | n | 41.8 | n | n | n | n | n
CCC1CCCCN1C(=O)c1ccc([N+](=O)[O-])o1 (centres undefined) | n | 54 | n | n | n | n | 35
O=S(=O)(C/C(=C/CO)S(=O)(=O)c1ccccc1)c1ccccc1 | n | 44 | n | n | n | n | n
CN1C(=S)N(c2cccnc2)C(=O)/C1=C\c1ccc(N(C)C)cc1 | x | x | x | x | n | n | x
O=C(NC(=S)Nc1ccccc1[N+](=O)[O-])c1cncc(Br)c1 | n | n | n | n | n | n | n
Clc1ccccc1Nc1nnc(-c2ccncc2)s1 | n | 40.4 | n | n | n | n | 40.9
Cc1ccc(S(=O)(=O)N(Cc2ccccc2)c2ccccc2C(=O)NCc2cccnc2)cc1 | n | 41 | n | n | n | n | n
COC(=O)[C@]1(Cc2ccccc2)N[C@H](c2ccc(-c3ccccc3)cc2)[C@@H]2C(=O)N(C)C(=O)[C@@H]21 | n | 44.6 | n | n | n | x | n
O=C(NCCCSc1ccccc1)c1cc(Br)ccc1O | n | 46 | n | n | n | n | n
O=C(COC(=O)c1cccc(OC(F)F)c1)Nc1cccc(S(=O)(=O)N2CCCC2)c1 | n | n | n | n | n | x | x
NNC(=O)Nc1cccc(C(F)(F)F)c1 | n | n | n | n | n | n | x
O=C1CSc2cc(Cl)ccc2N1 | x | x | x | x | n | x | x
Cc1c(/C=C/C(=O)c2ccccc2O)cnn1C | n | 50 | n | n | n | n | 39
SMILES | NALP3 yeast inh | tim10-1 inh | TIM10 inh | tim23-1 inh | V-ATPase pH | NALP1 inh | tim10-1 confirm
CN(C)CCCN(C(=O)c1ccc2c(c1)CCCC2)c1nc2cc3c(cc2s1)OCO3 | n | 41.5 | n | n | n | n | n
Cc1cccc(CS(=O)(=O)c2ncc(Cl)c(C(=O)NCc3ccccc3)n2)c1 | n | 44.0 | n | n | n | n | n
COc1ccc(C(=O)CNc2ccccc2CO)cc1 | n | n | n | n | n | n | x
COc1ccc(/C(N)=N/OC(=O)CC2CCCCC2)cc1OC | n | 50.8 | n | n | n | n | 60.8
O=C(NCc1nc2ccccc2[nH]1)c1cc2ccccc2oc1=O | n | 41.3 | n | n | n | n | n
N#C/C(=C\c1cccnc1)C(=O)Nc1ccccc1 | x | x | x | x | n | n | x
O=C(Nc1ccc(Oc2ccc(C(=O)O)c(C(=O)O)c2)cc1)c1cccs1 | n | n | n | n | n | n | x
O=C(N/N=C/c1ccc([N+](=O)[O-])o1)c1cc(-c2ccc(-c3ccccc3)cc2)nc2ccccc12 | n | 55.7 | n | n | n | n | 41.5
Cc1cccc(Oc2ccccc2NC(=O)C2=COCCO2)c1 | n | n | n | n | n | x | x
c1ccc([C@H]2CN3C(=N2)Sc2ccccc23)cc1 | n | n | n | n | n | x | x
CC(=NC1CC1)C1=C(O)c2ccccc2C1=O | n | n | n | n | n | n | x
CNS(=O)(=O)c1ccc(NS(=O)(=O)c2ccccc2F)cc1 | n | n | n | n | n | n | x
Cc1nc(C(=O)NNC(=O)c2c(-c3c(Cl)cccc3Cl)noc2C)cs1 | n | n | n | n | n | x | x
COc1ccccc1CNS(=O)(=O)c1ccc(Cl)s1 | n | n | n | n | n | n | x
Cc1cccc(NC(=O)c2ccc(S(=O)(=O)N3CCCCC3C)cc2)n1 (centres undefined) | n | 41 | n | n | n | n | n
Cc1ccc2c(c1)c1c(n2C)-c2[nH]ncc2CC1 | n | 54.9 | n | n | n | n | n
COc1ccc(CN2CCN(S(=O)(=O)c3ccccc3)CC2)c(OC)c1OC | n | n | n | n | n | x | x
CN(C)C1(CNC(=O)C2CCN(S(=O)(=O)c3cccc(C(F)(F)F)c3)CC2)CCCCC1 | n | n | n | n | n | n | x
Cc1noc(C)c1CSc1nc2[nH]ncc2c(=O)n1-c1ccccc1 | n | n | n | n | n | n | x
Cc1oc(-c2ccc(Cl)cc2)nc1CS(=O)CC(=O)NC1CCCCC1 (centres undefined) | n | 40.3 | n | n | n | n | 33.0
CC(C)C1NC2(C(=O)c3ccccc3C2=O)C2C(=O)N(c3ccc(F)cc3)C(=O)C12 (centres undefined) | n | 40 | n | n | n | n | 30
NC(=S)N/N=C/c1ccc(-c2cc(Cl)cc(Cl)c2)o1 | n | n | n | n | n | n | x
CC(=O)N1CCN(c2nc(CC(C)C)c3c(c2C#N)CCC3)CC1 | n | 49 | n | n | n | n | n
O=S(=O)(/N=C(\Sc1ccccc1)c1ccccc1)c1ccc(Cl)cc1 | n | n | n | n | n | n | x
Nc1nonc1-n1nnc(C(=O)c2ccccc2)c1-c1ccccc1 | n | 41 | n | n | n | n | n
CCOc1ccc(-n2c(C)nc3cc(C(=O)NCc4ccc5c(c4)OCO5)ccc32)cc1 | n | 47 | n | n | n | n | 35
